Assay outcomes as filed in PubChem.
D1 ag: activates the human D1 dopamine receptor | P21728 | HEK293 T-REx D1 cells, calcium flux, agonist mode | activation, % at 2 µM | hit rate 1% among 360,000 | AID 504660; further: 0% is about no effect
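Inducible HEK293 T-REx D1 cells, force-coupled to calcium signalling, were plated at 4000 cells/well with tetracycline and held overnight at 30 C. After no-wash calcium dye loading, compound-evoked calcium rise over 180 s flagged agonists.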
D1 PAM: potentiators of human D1 dopamine receptor | potentiation, % at 10 µM | P21728 | hit rate 0.036% among 360,000 | HEK293 TREx D1 cells, calcium flux, dopamine EC20 potentiation; in the data active means potentiation above about 30%; further: 0% is about no effect
D1 antag: antagonists of human D1 dopamine receptor. activity change, negative = inhibition, % at 10 µM. AID 504652. HEK293 TREx D1 cells, calcium flux, dopamine EC80; active compounds read low. hit rate 3.2% among 360,000. P21728; in the data active means activity change below about -30%; further: on the % scale 0 is the no-effect control and ±100 the full control effect
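Tetracycline-induced HEK293 T-REx cells with force-coupled D1 receptor were loaded with a no-wash calcium dye. Compound was added after a 10 s baseline and read kinetically for 180 s; EC80 dopamine was then added and calcium flux followed another 180 s.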
TRHR PAM: allosterically enhances the human TRH receptor; P34981; TRHR cells, fluo-8 calcium fluorescence, EC20 TRH enhancement; enhancement, % at 2 µM; hit rate 0.66% among 360,000; AID 493056; in the data active means enhancement above about 30%; further: 0% is about no effect
Target sequence (P34981 whole entry, looked up): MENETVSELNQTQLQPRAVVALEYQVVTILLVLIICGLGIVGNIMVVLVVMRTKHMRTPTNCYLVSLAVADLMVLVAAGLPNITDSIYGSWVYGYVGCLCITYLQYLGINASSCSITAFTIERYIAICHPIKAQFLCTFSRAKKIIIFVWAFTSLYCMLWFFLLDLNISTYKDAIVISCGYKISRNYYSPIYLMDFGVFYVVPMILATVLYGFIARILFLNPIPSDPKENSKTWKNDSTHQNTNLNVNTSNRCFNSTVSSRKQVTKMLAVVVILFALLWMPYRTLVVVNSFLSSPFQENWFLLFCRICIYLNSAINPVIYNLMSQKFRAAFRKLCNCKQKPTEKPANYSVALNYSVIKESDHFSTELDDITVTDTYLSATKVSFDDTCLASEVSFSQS
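TRHR-expressing cells loaded with fluo-8 calcium dye were read kinetically (ex 480/em 530) during compound addition, then stimulated with an EC20 of TRH (10 nM final). Enhancement of the Gq-mediated intracellular calcium response was scored.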
TRHR agonist: activates the human TRH receptor. activation, % at 2 µM. TRHR cells, calcium flux fluo-8, FDSS agonist mode. AID 493084. hit rate 0.18% among 360,000. P34981; further: 0% is about no effect
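Fluo-8-loaded TRHR cells; 10 s baseline, compound added, kinetic Ca2+ fluorescence read 1/s, agonist mode.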
* = called active by the depositor. A selection: hits, their analogues and other compounds. The true share with any hit is near 4.6%. Unless noted, no stated cut-off is given here; in the data, active means activation above about 30%; inactive means the rest.

SMILES	D1 ag	D1 PAM	D1 antag	TRHR PAM	TRHR agonist
CN1CCN(C(=O)CCS(=O)(=O)c2cc3c(cc2Cl)NC(=O)CO3)CC1	5	-12	-1	39*	0
COC(=O)c1cc(C)nc2c1c(=O)nc(SCc1ccccc1F)n2C1CC1	0	-1	-1	1	-1
O=C(Nc1nccc(-c2cccs2)n1)c1ccccc1Cl	-2	-4	-38*	14	-1
O=C(CSc1cn(CCNC(=O)c2c(F)cccc2F)c2ccccc12)Nc1ccc(F)cc1	1	-3	-6	5	-3
Fc1cc(F)cc(Nc2nc(NC3CCCC3)nc(C3CO3)n2)c1 (stereo not given)	74*	-7	-37*	-9	4
CC(=O)Nc1sc2c(c1C#N)CCC(C)C2 (stereo not given)	0	3	-13	3	-1
CCOC(=O)c1ccc(NC(=S)Nc2ccc(C)cc2)cc1	2	10	1	-4	0
COC(=O)c1ccn(-c2nc(-c3ccc(Cl)cc3)cc(C(F)(F)F)n2)n1	-2	0	9	-21	-1
O=C(/C=C/c1ccccc1Cl)Nc1nc(-c2cccs2)ns1	1	0	-3	2	0
COc1ccc(OC)c(CN(CCN2CCOCC2)C(=O)Nc2cccc(Cl)c2)c1	2	0	-31*	-1	1
COc1ccccc1-c1nnc(C2CCN(C(=O)c3cccc(C)c3)CC2)o1	-2	0	-2	-5	-2
CCN(CCn1cccn1)C(=O)c1cc(COc2ccc(F)c(F)c2)on1	12	-4	-32*	-2	0
CCC(C)(C)NC(=O)C1CCN(S(=O)(=O)c2c(C)noc2/C=C/c2ccc(C)cc2)CC1	3	-2	-15	-4	0
c1ccc(Cn2nnc3c(N4CCOCC4)ncnc32)cc1	0	12	19	1	0
CC[C@H](C)/C=C(C)/C=C/C1=CC2=CC(=O)[C@]3(C)OC(=O)[C@@H](C(C)=O)[C@@H]3C2=CO1	42*	4	-14	-6	11
O=C(O)c1cc(F)c(S(=O)(=O)N2CCN(S(=O)(=O)c3ccc4c(c3)OCCO4)CC2)cc1F	1	-2	-18	3	1
COc1ccc2nc(/N=C\N(C)C)sc2c1	2	-4	-23	5	0
O=C(CCC1CCCC1)N1CCN(S(=O)(=O)c2ccc(Br)cc2)CC1	0	-8	-31*	-8	-1
COc1cc(NC(=O)CCc2c(C)nc3nc(-c4cc(OC)cc(OC)c4)nn3c2C)cc(OC)c1	1	0	5	15	1
C=CC[C@H]1CC(C)=C[C@H](CC=C)N1C(=O)c1cc(COc2ccccc2SC)on1	40*	3	-13	-2	2
Cc1ccc(N2CCN(Cc3nnc(-c4ccc5c(c4)OCO5)o3)CC2)c(C)c1	3	0	-30*	-2	0
Cc1n[nH]c(C)c1CCc1nc2c3ccccc3nc(SCC(=O)Nc3ccc(F)cc3)n2n1	3	0	-18	6	0
COc1ccc(Br)cc1CNC(=O)Cn1nc(C)n2c(cc3cc(F)ccc32)c1=O	0	-4	2	3	0
CN1CCN(S(=O)(=O)c2ccc(NC(=O)COc3ccccc3Cl)cc2)CC1	8	-9	-53*	5	-2
CCN(CCCNC(=O)c1nn(-c2ccc(OC)c(Cl)c2)c(=O)c2c1c1ccccc1n2C)c1ccccc1	-1	4	-5	-1	1
SMILES	D1 ag	D1 PAM	D1 antag	TRHR PAM	TRHR agonist
O=C1CCCCN1CCCC(=O)N1CCCC(Nc2ccccc2)C1 (stereo not given)	7	-5	-51*	-6	1
COc1cccc(OCCCCn2c(-c3ccc(Cl)cc3)nc3ccccc3c2=O)c1	-2	-1	1	11	0
Cc1nn(Cc2c(F)c(F)c(F)c(F)c2F)c(C)c1NC(=O)c1ccc(COc2ccccc2Cl)cc1	6	-9	-34*	-2	0
CC(C)c1ccc(NC(=O)Cn2nnc(C(=O)NCc3ccc(Cl)cc3)c2N)cc1	0	3	1	15	0
O=[N+]([O-])C(C1CCS(=O)(=O)C1)C1CCS(=O)(=O)C1 (stereo not given)	1	-4	-33*	4	0
COc1cc(C(=O)NNC(=S)NC(=O)c2ccc(Cl)cc2)cc(OC)c1OC	60*	-1	-5	12	10
CCCC(=O)Oc1c(Sc2ccc(Cl)cc2)c(C)nn1-c1ccccc1	-1	2	2	2	0
Cc1ccc(NC(=O)c2ccccc2-c2ccccc2C(=O)O)cc1	0	-7	-16	-5	0
COc1ccccc1OCCn1cc(C(=O)c2ccco2)c2ccccc21	24	-5	-7	-2	1
CCCCNC(=S)Nc1cc(S(=O)(=O)N2CCCCC2)ccc1C	23	-15	-37*	-12	1
Cc1ccc(-n2c(SCc3ccccc3C)nc3[nH]ncc3c2=O)cc1C	1	-8	-78*	-24	0
COc1ccc(-c2nc(CSCC(=O)N3CCN(c4ccc(OC)cc4)CC3)c(C)o2)cc1	4	-5	-37*	6	0
CCCCCN1CC(=O)N2Cc3[nH]c4ccccc4c3C[C@H]2C1=O	5	-2	-5	1	0
O=S(=O)(Cc1cc(Oc2ccccc2)nc(-c2ccccc2)n1)c1ccccc1	0	-5	-33*	2	0
O=C(NCc1cccs1)C1CCC(CNS(=O)(=O)c2cccc3nsnc23)CC1 (stereo not given)	5	-4	-2	10	0
Cc1ccc(S(=O)(=O)N(C)C)cc1NC(=S)NC(C)CCC(C)C (stereo not given)	12	-4	-59*	-5	1
CCOC(=O)c1cc(-c2ccccc2)n(CCC(=O)NCCc2ccccc2)c1C	16	-4	1	-8	0
CCOc1ccc(Br)cc1CNCCSc1nnnn1-c1ccccc1	106*	1	-38*	-14	7
Cc1cccc(C)c1NC(=O)CN(Cc1ccc(Br)cc1)S(=O)(=O)c1ccccc1	7	1	21	-6	1
O=C(CN1c2ccccc2Sc2ccccc21)NNC(=O)Nc1ccc(Cl)c(Cl)c1	2	-11	-3	-2	0
CN(C)c1ccc(/C=C(/C#N)C(=O)NCc2ccccc2)o1	102*	-4	-3	-2	43*
Cc1ccccc1OCC(=O)N1N=C(C(F)(F)F)CC1(O)C(C)(C)C (stereo not given)	59*	5	15	1	0
O=C(O)c1ccccc1-c1ccc(/C=C/c2cc(C(F)(F)F)[nH]c(=O)n2)o1	146*	0	-15	-4	33*
CNc1ncnc2ccc(-c3c(C)noc3C)cc12	6	7	20	1	0
